# From PubChem BioAssay (NCATS)
# Records with an inconclusive call do not appear. Where a call stands in place of a potency, no number is given. Unmarked numbers belong to inactive results. Calls of active or inactive are those of the source. The call rests on the fitted dose curve; in most records, active means well fitted curve in the direction sought with a large enough effect; inconclusive means small, poorly fitted or top-dose-only effect, or another doubt; inactive means no such curve, though single readings can be large; an effect the other way counts as inactive or inconclusive.
# What was measured:
# [1] = qHTS for Inhibitors of Plasmodium falciparum (DD2) proliferation (AID 504314);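 further: parasite DNA measured by SYBR Green fluorescence after red cell lysis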
# Outline: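 Erythrocytes infected with P. falciparum Dd2 (0.3% parasitemia, 2.5% hematocrit) exposed to compound 72 h at 37C, 5% CO2. Parasite DNA quantified by SYBR Green fluorescence after saponin/Triton lysis overnight; normalized to 0.29 uM artemisinin and DMSO.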
# [2] = qHTS for Inhibitors of Plasmodium falciparum (7G8) proliferation (AID 504316); further: nearly all actives have a fitted effect of over 65% in size; further: potency means the concentration at half of the fitted maximal effect
# Outline: (§1)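 Erythrocytes infected with P. falciparum line (0.3% parasitemia, 2.5% hematocrit final) incubated with compounds 72 h at 37 °C, 5% CO2; SYBR Green lysis buffer added, fluorescence read next day. Normalized to 0.29 uM artemisinin and DMSO.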
# [3] = qHTS for Inhibitors of Plasmodium falciparum (HB3) proliferation (AID 504318); further: nearly all actives have a fitted effect of over 60% in size
# Outline: as §1
# [4] = qHTS for Inhibitors of Plasmodium falciparum (CP250) proliferation (AID 504320)
# Outline: as §1
Structure (SMILES),Potency [1],Potency [2],Potency [3],Potency [4]
CCN1C(=O)N[C@@H](c2ccc(Br)cc2)C(C(C)=O)=C1C,inactive,inactive,inactive,inactive
COC[C@@H](O)[C@@H](OC)[C@H](OC)[C@H](Cc1c(OC)cc(OC)cc1OC)OC,inactive,inactive,inactive,inactive
COC(=O)CCC(=O)OC1(C)C(=O)C=C2C=C(C3CC3)N(CC(C)C)C=C2C1=O (stereo not given),inactive,1.51 µM (active),inactive,inactive
C[C@H]1Cc2c(-c3ccccc3)nc3c(c2CO1)CN(C(=O)C1CCCCC1)CC3,inactive,inactive,inactive,inactive
COC(=O)CCCC1=CC2=CC(=O)C(C)(OC(=O)c3cccs3)C(=O)C2=CN1c1ccccc1 (stereo not given),inactive,inactive,inactive,–
CC(CCN1CCCc2nc(C)c(C)cc21)=NO[C@H](C)c1cn([C@@H]2COC[C@@H]2O)nn1,inactive,inactive,inactive,–
COC(=O)CCCC1=CC2=C(c3ccccc3)C(=O)C(C)(OC(=O)C3CCCC3)C(=O)C2=CN1C1CC1 (stereo not given),inactive,inactive,inactive,inactive
C[C@H]1Cc2c(COc3ccccc3)nc3c(c2CO1)CN(C(=O)NCCc1c[nH]c2ccccc12)CC3,inactive,inactive,inactive,inactive
